# How the values were obtained:
# Format in all cases: functional
# Plasmodium falciparum [1] = test: GSK_TCMDC: Inhibition of Plasmodium falciparum 3D7 in whole red blood cells, using parasite LDH activity as an index of growth. Test compounds present at 2uM
# Plasmodium falciparum [2] = test: GSK_TCMDC: Inhibition of Plasmodium falciparum Dd2 in whole red blood cells, using parasite LDH activity as an index of growth. Test compounds present at 2uM
# HepG2 = test: GSK_TCMDC: Percent inhibition of human HepG2 cell line. Test compounds present at 10uM.
Compound,Inhibition (Plasmodium falciparum [1]) [%],Inhibition (Plasmodium falciparum [2]) [%],Inhibition (HepG2) [%]
Cc1cc(N(C)C)nc(Nc2ccc(NC(=O)c3ccccc3F)cc2)n1,89,26,0
COc1ccc(CCN(C)CCOc2ccc(NC(=O)c3cccc4cc5ccccc5nc34)cc2)cc1OC,100,99,37
CN(c1ccc(NC(=O)Nc2cc(C(F)(F)F)ccc2F)cc1)c1ccnc(NCCN2CCCC2)n1.O=C(O)C(F)(F)F,93,1,94
O=C(Nc1ccc(F)cc1)NC1CCN(c2ccnc3cc(Cl)ccc23)CC1.O=C(O)C(F)(F)F,97,57,10
C[C@H]1CN(Cc2cccc(-c3cc(CNC(=O)c4cccc(CC5CCN(C)CC5)c4)ccc3F)c2)CCN1C,100,99,42
Cc1nc(-c2cccc(C(=O)NC3CCC(CCN4CCc5ccc(-c6cccnc6)cc5CC4)CC3)c2)no1.Cl (stereo not given),98,4,17
CC(C)CCN(Cc1cncn1Cc1cccc(Cl)c1)C(=O)c1cncc(-c2ccccc2)c1,99,0,9
c1ccc(CN2CCc3cc4nccc(N5CCNCC5)c4cc32)cc1,100,99,9
Cc1cccc2c3c([nH]c12)C1(CCN(Cc2ccccc2)CC1)NC(C(=O)NCc1ccccc1)C3 (stereo not given),81,8,0
Cc1cccc2nc(-c3ccc(-c4ccc(NC(=O)C(C)CN(C)C)cc4)s3)[nH]c12 (stereo not given),100,98,23

# From ChEMBL document CHEMBL1157539, “Thousands of chemical starting points for antimalarial lead identification” (Nature, 2010)
